# From PubChem BioAssay (NCI)
# The panel holds about 83,000 compounds, 20% with a hit somewhere; the sample as a whole holds those more often.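 The test compound was applied at a single concentration to cells in 96-well plates for 48 hours, and percent growth was recorded.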 Unmarked numbers belong to inactive results. Calls of active or inactive are those of the source. Rule for the calls: active = growth percent below 10; inactive = the rest.
# Tested on: SR leukemia
# Assay: NCI-60 one-dose screen, 48 h (100 = growth as untreated, 0 = no growth, -100 = all killed)
# Conditions: 10 µM unless noted
row,Structure (SMILES),growth
1,CCOC(=O)c1cnn(-c2nc(-c3ccc(F)cc3)c(C#N)c(N3CCOCC3)n2)c1N,81.9%
2,Cc1c(O)c(=O)ccn1-c1nc2ccccc2s1,91.3%
3,Nc1ccc(C2=NN(C(=O)c3cc(-c4ccc(Cl)cc4)nc4ccccc34)C(c3ccc(Cl)cc3)C2)cc1 (centres undefined),25.7%
4,COc1ccc2nc(-c3ccc(OC)c(OC)c3)cc(-c3nnc(SCC(=O)Nc4ccc(C(C)=O)cc4)o3)c2c1,88.8%
5,CNCc1cccc2c1OCCOCCOCCN(CCN1CCOCC1)S(=O)(=O)c1ccc(cc1)-c1cnc(N)c(n1)C(=O)N2,7.93% (active)
6,COc1cc(C2=NN(C(C)=O)C(c3cccc(Nc4ccnc5cc(C(F)(F)F)ccc45)c3)C2)cc(OC)c1OC (centres undefined),29%
7,CC(C)CSc1nc(Nc2ccccc2)c(C#N)c(-c2ccc(F)cc2)n1,-11.1% (active)
8,CNc1cccc2c1C(=O)c1cccc(N)c1C2=O,9.01% (active)
9,NC(=O)c1ccc(C2C3=C(CCCC3=O)OC3=C2C(=O)c2ccccc2C3=O)cc1 (centres undefined),8.38% (active)
10,C=CCn1c(SCC(=O)Nc2ccc(C(=O)/C=C/c3ccc(Cl)cc3)cc2)nnc1-c1cc(OC)c(OC)c(OC)c1,72.9%
11,C=C1C(=O)O[C@H]2[C@H]1CC/C(C=Nc1c(N)cc(F)cc1Br)=C\CC[C@@]1(C)O[C@@H]21,21.3%
12,COc1cc(-c2csc(NC(=O)Nc3ccc(Cl)cc3)n2)cc(OC)c1OC,33.7%
13,COc1ccc(C(=O)c2cc(OC)c(C)c(OC)c2)cc1OC(=O)CCl,12.5%
14,Nc1c(C(=O)Nc2cccc3ccccc23)sc2nc3c(cc12)COCC3,22.4%
15,CN(C)C(CNc1oc(-c2cccc3ccccc23)nc1C#N)c1ccco1 (centres undefined),69.5%
16,Cc1cnc(-c2ccc(-c3ccc(NC(=O)Nc4c(F)cc(F)cc4F)cc3F)c3c2C(=O)NC3)[nH]1,-3.54% (active)
17,COc1ccc(-c2cc(C(=O)N3N=C(c4ccc(N)cc4)CC3c3ccc(OC)cc3)c3cc(OC)ccc3n2)cc1 (centres undefined),19.4%

row,Structure (SMILES),growth
1,COc1cc([C@H](C)c2ccc3ccccc3c2)cc(OC)c1OC,23.5%
2,O=c1nc(-c2ccccc2)c2cc(-c3ccc(N4CCCC4)nc3)ccc2[nH]1,18.2%
3,Cc1cccc2nc3c(n12)C(=O)C(=O)c1ccccc1-3,88.2%
4,CC(=O)Nc1c(C(=O)Nc2ccccc2)sc2nc3c(cc12)C(OC(C)=O)CCC3 (centres undefined),80%
5,CCN1CCN(c2ccc(NC(=O)Nc3nc4ccc(-c5ccccc5OC)cc4s3)cc2)CC1,-38% (active)
6,Cc1cc(Cl)cc(CN(Cc2ccccc2)Cc2c(O)ccc3ccccc23)c1O,92.9%
7,COC1=CC=CC2(OC)C3(O)CCCc4cccc(c43)N3C(=O)COC132 (centres undefined),109%
8,C=C1C(=O)O[C@H]2[C@H]1CC/C(COC(=O)N1CCC[C@H]1C(=O)Nc1ccc(OC)c(C(N)=O)c1O)=C\CC[C@@]1(C)O[C@@H]21,13.9%
9,Cc1cc(C)nc(NS(=O)(=O)c2ccc(Nc3ccc4c5c(n(CCCN(C)C)c(=O)c4c3)-c3ccccc3C5=O)cc2)n1,23.4%
10,COc1cc(NC(=O)c2cc(O)c(C/C=C(\C)CCC=C(C)C)c(O)c2)cc2c1O[C@]1(C)CC[C@@H](O)C(C)(C)[C@H]1C2,-1.71% (active)
11,CCCCCCN1C(=O)CN=C1Nc1ccc2cc3ccc(NC4=NCC(=O)N4CCCCCC)cc3nc2c1,0.413% (active)
12,Nc1ccc(C2=NN(C(=O)c3cc(-c4ccc(Cl)cc4)nc4ccccc34)C(c3ccccc3)C2)cc1 (centres undefined),25.9%
13,CN(CCC#N)C(=O)Nc1ccccc1,96.5%
14,C=C(C)[C@@H]1CC[C@]2(C(=O)OCCCC[P+](c3ccccc3)(c3ccccc3)c3ccccc3)CC[C@]3(C)[C@H](CC[C@@H]4[C@@]5(C)CC[C@H](OC(=O)C(Cl)Cl)C(C)(C)[C@@H]5CC[C@]43C)[C@@H]12,-34% (active)
15,CSc1cccc(NC(=O)Nc2nc3c(C)cccc3s2)c1,83.7%
16,O=C(O)c1cn(C2CC2)c2cc(N3CCN(Cc4nnc(Nc5ccccc5)o4)CC3)c(F)cc2c1=O,97.7%
17,O=C1CS/C(=N/c2nnc(-c3ccc(O)cc3)s2)N1,93.1%
